# Test results from the supplement of paper PMC4466140.
# B1: unnamed (peptide)
# chain: AERNYAPRLPRRETS
# Target: AgAbp1
# Test: SPOT peptide array binding signal intensity (averaged, normalized) (arbitrary units (background-subtracted, floor 0; scale differs between SH3 domains)); higher = stronger binding of the SH3 domain to the peptide
# Method: (§1)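 GST-tagged SH3 domains from S. cerevisiae (Sc), A. gossypii (Ag), C. albicans (Ca) and S. pombe (Sp) were incubated at 10 ug/ml overnight at 4 C on cellulose SPOT membranes carrying 292 synthetic 15-mer peptides mined from the S. cerevisiae proteome (cysteines replaced by serines). Binding was detected with anti-GST antibody, HRP secondary and chemiluminescence, quantified with Genespotter, and reported as normalized spot intensities averaged over biological replicates.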
row,Binder,SPOT peptide array binding signal intensity
1,B1,20

# Target: AgBbc1
# Test: as above
# Method: as §1
row,Binder,SPOT peptide array binding signal intensity
1,B1,69.8

# Target: AgBem1-D1
# Test: as above
# Method: as §1
row,Binder,SPOT peptide array binding signal intensity
1,B1,44.8

# Target: AgBzz1-D1
# Test: as above
# Method: as §1
row,Binder,SPOT peptide array binding signal intensity
1,B1,77

# Target: AgBzz1-D2
# Test: as above
# Method: as §1
row,Binder,SPOT peptide array binding signal intensity
1,B1,128

# Target: AgCyk3
# Test: as above
# Method: as §1
row,Binder,SPOT peptide array binding signal intensity
1,B1,1

# Target: AgFus1
# Test: as above
# Method: as §1
row,Binder,SPOT peptide array binding signal intensity
1,B1,3.25

# Target: AgHof1
# Test: as above
# Method: as §1
row,Binder,SPOT peptide array binding signal intensity
1,B1,124

# Target: AgHse1
# Test: as above
# Method: as §1
row,Binder,SPOT peptide array binding signal intensity
1,B1,87.5

# Target: AgLsb1
# Test: as above
# Method: as §1
row,Binder,SPOT peptide array binding signal intensity
1,B1,289

# Target: AgLsb4
# Test: as above
# Method: as §1
row,Binder,SPOT peptide array binding signal intensity
1,B1,3440

# Target: AgMyo5
# Test: as above
# Method: as §1
row,Binder,SPOT peptide array binding signal intensity
1,B1,≤ 0

# Target: AgNbp2
# Test: as above
# Method: as §1
row,Binder,SPOT peptide array binding signal intensity
1,B1,128

# Target: AgRvs167
# Test: as above
# Method: as §1
row,Binder,SPOT peptide array binding signal intensity
1,B1,340

# Target: AgSho1
# Test: as above
# Method: as §1
row,Binder,SPOT peptide array binding signal intensity
1,B1,≤ 0

# Target: AgSla1-D1-D2
# Test: as above
# Method: as §1
row,Binder,SPOT peptide array binding signal intensity
1,B1,1.5

# Target: AgSla1-D3
# Test: as above
# Method: as §1
row,Binder,SPOT peptide array binding signal intensity
1,B1,≤ 0

# Target: CaAbp1-D1
# Test: as above
# Method: as §1
row,Binder,SPOT peptide array binding signal intensity
1,B1,84

# Target: CaAbp1-D2
# Test: as above
# Method: as §1
row,Binder,SPOT peptide array binding signal intensity
1,B1,61

# Target: CaBbc1
# Test: as above
# Method: as §1
row,Binder,SPOT peptide array binding signal intensity
1,B1,454

# Target: CaBem1-D1
# Test: as above
# Method: as §1
row,Binder,SPOT peptide array binding signal intensity
1,B1,25.5

# Target: CaBzz1-D1
# Test: as above
# Method: as §1
row,Binder,SPOT peptide array binding signal intensity
1,B1,171

# Target: CaBzz1-D2
# Test: as above
# Method: as §1
row,Binder,SPOT peptide array binding signal intensity
1,B1,62.6

# Target: CaCyk3
# Test: as above
# Method: as §1
row,Binder,SPOT peptide array binding signal intensity
1,B1,9

# Target: CaFus1
# Test: as above
# Method: as §1
row,Binder,SPOT peptide array binding signal intensity
1,B1,23.8

# Target: CaHof1
# Test: as above
# Method: as §1
row,Binder,SPOT peptide array binding signal intensity
1,B1,7.5

# Target: CaHse1
# Test: as above
# Method: as §1
row,Binder,SPOT peptide array binding signal intensity
1,B1,222

# Target: CaLsb1
# Test: as above
# Method: as §1
row,Binder,SPOT peptide array binding signal intensity
1,B1,4.75

# Target: CaLsb4
# Test: as above
# Method: as §1
row,Binder,SPOT peptide array binding signal intensity
1,B1,4670

# Target: CaMyo5
# Test: as above
# Method: as §1
row,Binder,SPOT peptide array binding signal intensity
1,B1,5.5

# Target: CaNbp2
# Test: as above
# Method: as §1
row,Binder,SPOT peptide array binding signal intensity
1,B1,52.5

# Target: CaRvs167
# Test: as above
# Method: as §1
row,Binder,SPOT peptide array binding signal intensity
1,B1,1200

# Target: CaRvs167-3
# Test: as above
# Method: as §1
row,Binder,SPOT peptide array binding signal intensity
1,B1,≤ 0

# Target: CaSho1
# Test: as above
# Method: as §1
row,Binder,SPOT peptide array binding signal intensity
1,B1,22.5

# Target: CaSla1-D1-D2
# Test: as above
# Method: as §1
row,Binder,SPOT peptide array binding signal intensity
1,B1,19

# Target: CaSla1-D3
# Test: as above
# Method: as §1
row,Binder,SPOT peptide array binding signal intensity
1,B1,0.75

# Target: ScAbp1
# Test: as above
# Method: as §1
row,Binder,SPOT peptide array binding signal intensity
1,B1,27.8

# Target: ScBbc1
# Test: as above
# Method: as §1
row,Binder,SPOT peptide array binding signal intensity
1,B1,22.4

# Target: ScBem1-D1
# Test: as above
# Method: as §1
row,Binder,SPOT peptide array binding signal intensity
1,B1,6

# Target: ScBzz1-D1
# Test: as above
# Method: as §1
row,Binder,SPOT peptide array binding signal intensity
1,B1,56.8

# Target: ScBzz1-D2
# Test: as above
# Method: as §1
row,Binder,SPOT peptide array binding signal intensity
1,B1,73.8

# Target: ScCyk3
# Test: as above
# Method: as §1
row,Binder,SPOT peptide array binding signal intensity
1,B1,2.25

# Target: ScFus1
# Test: as above
# Method: as §1
row,Binder,SPOT peptide array binding signal intensity
1,B1,≤ 0

# Target: ScHof1
# Test: as above
# Method: as §1
row,Binder,SPOT peptide array binding signal intensity
1,B1,17.1

# Target: ScHse1
# Test: as above
# Method: as §1
row,Binder,SPOT peptide array binding signal intensity
1,B1,42

# Target: ScLsb1
# Test: as above
# Method: as §1
row,Binder,SPOT peptide array binding signal intensity
1,B1,184

# Target: ScLsb2
# Test: as above
# Method: as §1
row,Binder,SPOT peptide array binding signal intensity
1,B1,158

# Target: ScLsb3
# Test: as above
# Method: as §1
row,Binder,SPOT peptide array binding signal intensity
1,B1,6160

# Target: ScLsb4
# Test: as above
# Method: as §1
row,Binder,SPOT peptide array binding signal intensity
1,B1,3130

# Target: ScMyo3
# Test: as above
# Method: as §1
row,Binder,SPOT peptide array binding signal intensity
1,B1,0.75

# Target: ScMyo5
# Test: as above
# Method: as §1
row,Binder,SPOT peptide array binding signal intensity
1,B1,≤ 0

# Target: ScNbp2
# Test: as above
# Method: as §1
row,Binder,SPOT peptide array binding signal intensity
1,B1,283

# Target: ScPex13
# Test: as above
# Method: as §1
row,Binder,SPOT peptide array binding signal intensity
1,B1,252

# Target: ScRvs167
# Test: as above
# Method: as §1
row,Binder,SPOT peptide array binding signal intensity
1,B1,2200

# Target: ScSho1
# Test: as above
# Method: as §1
row,Binder,SPOT peptide array binding signal intensity
1,B1,268

# Target: ScSla1-D1-D2
# Test: as above
# Method: as §1
row,Binder,SPOT peptide array binding signal intensity
1,B1,206

# Target: ScSla1-D3
# Test: as above
# Method: as §1
row,Binder,SPOT peptide array binding signal intensity
1,B1,13

# Target: SpAbp1-D1
# Test: as above
# Method: as §1
row,Binder,SPOT peptide array binding signal intensity
1,B1,50.5

# Target: SpBbc1
# Test: as above
# Method: as §1
row,Binder,SPOT peptide array binding signal intensity
1,B1,7.25

# Target: SpBzz1-D1
# Test: as above
# Method: as §1
row,Binder,SPOT peptide array binding signal intensity
1,B1,332

# Target: SpBzz1-D2
# Test: as above
# Method: as §1
row,Binder,SPOT peptide array binding signal intensity
1,B1,4.5

# Target: SpCyk3
# Test: as above
# Method: as §1
row,Binder,SPOT peptide array binding signal intensity
1,B1,2

# Target: SpHof1
# Test: as above
# Method: as §1
row,Binder,SPOT peptide array binding signal intensity
1,B1,49.2

# Target: SpHof1-2
# Test: as above
# Method: as §1
row,Binder,SPOT peptide array binding signal intensity
1,B1,10.2

# Target: SpHof1-3
# Test: as above
# Method: as §1
row,Binder,SPOT peptide array binding signal intensity
1,B1,197

# Target: SpHse1
# Test: as above
# Method: as §1
row,Binder,SPOT peptide array binding signal intensity
1,B1,85.5

# Target: SpLsb1
# Test: as above
# Method: as §1
row,Binder,SPOT peptide array binding signal intensity
1,B1,177

# Target: SpLsb4
# Test: as above
# Method: as §1
row,Binder,SPOT peptide array binding signal intensity
1,B1,3100

# Target: SpMyo1
# Test: as above
# Method: as §1
row,Binder,SPOT peptide array binding signal intensity
1,B1,11.5

# Target: SpNbp2
# Test: as above
# Method: as §1
row,Binder,SPOT peptide array binding signal intensity
1,B1,≤ 0

# Target: SpPex13
# Test: as above
# Method: as §1
row,Binder,SPOT peptide array binding signal intensity
1,B1,3.5

# Target: SpRvs167
# Test: as above
# Method: as §1
row,Binder,SPOT peptide array binding signal intensity
1,B1,1930

# Target: SpSla1-D1-D2
# Test: as above
# Method: as §1
row,Binder,SPOT peptide array binding signal intensity
1,B1,≤ 0

# Target: SpSla1-D3
# Test: as above
# Method: as §1
row,Binder,SPOT peptide array binding signal intensity
1,B1,≤ 0
